In all, about 33,000 sequences were measured (“E-score (-0.5 to 0.5)”: median about -0.012, highest 2% from about 0.27 on). The full list was thinned out, with the highest values kept by preference.
Each sequence was assayed against T1, Vhr1 (UniProt P40522) (assay: PBM E-score (8-mer binding enrichment) (E-score (-0.5 to 0.5)); higher = stronger / more preferred TF binding). Conditions: protein concentration: 200 nM; construct: GST-full length.
T1 sequence: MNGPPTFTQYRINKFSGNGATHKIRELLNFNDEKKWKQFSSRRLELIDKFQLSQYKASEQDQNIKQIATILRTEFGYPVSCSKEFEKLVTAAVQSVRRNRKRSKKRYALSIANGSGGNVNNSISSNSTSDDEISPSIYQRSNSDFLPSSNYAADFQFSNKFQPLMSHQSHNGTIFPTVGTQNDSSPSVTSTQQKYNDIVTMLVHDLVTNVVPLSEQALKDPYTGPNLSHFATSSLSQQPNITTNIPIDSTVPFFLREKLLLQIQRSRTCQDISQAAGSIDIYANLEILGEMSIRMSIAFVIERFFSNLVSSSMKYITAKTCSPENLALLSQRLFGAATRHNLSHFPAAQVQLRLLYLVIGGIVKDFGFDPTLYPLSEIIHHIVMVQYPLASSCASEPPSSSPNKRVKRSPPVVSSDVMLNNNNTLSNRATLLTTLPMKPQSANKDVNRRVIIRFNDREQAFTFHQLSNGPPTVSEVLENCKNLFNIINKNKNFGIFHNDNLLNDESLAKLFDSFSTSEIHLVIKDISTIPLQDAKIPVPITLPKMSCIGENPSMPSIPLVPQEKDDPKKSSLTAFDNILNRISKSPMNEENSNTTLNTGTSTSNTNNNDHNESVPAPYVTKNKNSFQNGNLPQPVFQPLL
Method: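 Universal 'all 10-mer' protein binding microarrays (Agilent AMADID 015681) probed with GST-tagged S. cerevisiae TFs (full-length or DBD) made by in vitro transcription/translation (PURExpress), about 100-200 nM. Bound TF was detected with fluorescent anti-GST. Each ungapped 8-mer (which stands for itself and its reverse complement) is scored by the PBM enrichment score (E-score), a modified Wilcoxon-Mann-Whitney statistic from -0.5 to +0.5, computed with the Universal PBM Analysis Suite. Scale: above 0.35 generally sequence-specific binding.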

In order of rising “PBM E-score” value:
1. CGTTAGAA  -0.323
2. CAAAGAGA  -0.299
3. GGAATTCC  -0.279
4. CTAGAAAC  -0.252
5. AACGCTAC  -0.205
6. ACAGGTCC  -0.195
7. GGTGCAAC  -0.183
8. AGAACTTC  -0.182
9. CTTGCCCA  -0.177
10. AAGCTCCG  -0.173
11. GAGGCAAC  -0.172
12. AAGGCTCC  -0.172
13. GACGCAAC  -0.169
14. CGTGACGC  -0.144
15. GCCCTCCA  -0.133
16. ATAAAACA  -0.125
17. CCAGCCAA  -0.119
18. GCGGGCTA  -0.119
19. GGATAACC  -0.112
20. GACCCTAA  -0.109
21. GCAGCTAA  -0.106
22. CAACCGCC  -0.102
23. GTTTGTGA  -0.0971
24. CCTGAGGC  -0.096
25. TAGCGTAA  -0.0878
26. ACTGGGGA  -0.0871
27. ACCTCGCA  -0.0858
28. CAATTTTC  -0.0832
29. CAAAGTTC  -0.0789
30. GGATTTGA  -0.0695
31. CGGAGATC  -0.0653
32. CCGTTTAG  -0.0628
33. ACGGTCAC  -0.0582
34. CTAATATA  -0.0362
35. GCCACCAC  -0.0307
36. AATAGCAC  -0.026
37. GCATCACC  -0.0259
38. CGCGGCTA  -0.0223
39. CGTGACAA  -0.0207
40. AGAAGCGA  -0.0198
41. CTTAGTAA  -0.0159
42. GACTGGCA  -0.0149
43. AAATCATT  -0.011
44. GCCTGCGA  -0.00738
45. CTATATCC  -0.00727
46. TCAGAACA  0.00034
47. ATGAGTTC  0.00071
48. GGTCGAAC  0.00191
49. AGTCAAGC  0.00212
50. CGTGACGA  0.00499
51. CAATCAAG  0.00756
52. AGAGCACG  0.00968
53. CTTAGTCC  0.0119
54. CATAACGA  0.0162
55. AGAATACT  0.0167
56. AGGTGGAA  0.0199
57. ATTAGTTG  0.0201
58. CTGAGTGC  0.0204
59. AAATCACA  0.0215
60. GTTAGTGA  0.0216
61. CGTCATGC  0.0219
62. AATTCGGA  0.0232
63. CTGCCCCA  0.0236
64. GGCTATGA  0.0249
65. GAGGTTAC  0.0302
66. CTCGTGAA  0.0314
67. ATGATATA  0.0327
68. CATTCAGA  0.0364
69. ATAATACG  0.0457
70. CTGAGTTC  0.0461
71. ATGATATC  0.0491
72. GCGCTCAC  0.0509
73. GTATATAC  0.0568
74. AGCATCTC  0.0587
75. CGGAGTAC  0.0632
76. ATGCTTTG  0.0636
77. ATCATGCC  0.0697
78. CAATCAGG  0.0706
79. ATGAGTGC  0.0758
80. CAACCGCA  0.0762
81. CCCATGGA  0.0783
82. GTAGCATA  0.079
83. ATCGACGG  0.0804
84. CTGATACA  0.0817
85. CTAATGAA  0.0817
86. CGACAATA  0.0881
87. CCATATCA  0.0898
88. GAAGGGTA  0.0935
89. ACTGCGAG  0.0985
90. ATATATCA  0.0989
91. CAGTACCC  0.103
92. ACCATGGG  0.108
93. AGTGCGCA  0.112
94. ATCGTGAC  0.113
95. GATAATGC  0.114
96. CGATTCAG  0.12
97. ATTAGTCC  0.122
98. ATGATACC  0.124
99. AGCCATGC  0.128
100. ATATATAG  0.132
101. AGCCAGTA  0.133
102. GTTAGTTA  0.137
103. CGGAGTGC  0.139
104. ATTAGTGG  0.141
105. CGTGACCC  0.141
106. ATTAGTTA  0.143
107. ATCATGGC  0.143
108. GACCACGC  0.148
109. TCTGTTCA  0.151
110. CATGGAGA  0.155
111. ATGAGTGG  0.162
112. ATGACGCG  0.162
113. CCGAATGA  0.166
114. ATGAGTTG  0.173
115. AAATCACG  0.173
116. CTGAGTAC  0.175
117. ATGAGTAG  0.189
118. ACATATCG  0.191
119. AGACATGG  0.192
120. ATCATGCA  0.192
121. CTGGGTAC  0.196
122. AGTCAAGG  0.196
123. CCTGAGTA  0.205
124. ATAATATG  0.206
125. CAATCACG  0.211
126. ATAATACC  0.212
127. GATTATAC  0.213
128. ATCATGGA  0.22
129. GTCAATCA  0.221
130. GAACTATA  0.222
131. TAATCACA  0.222
132. AAATCATA  0.227
133. AGCCATGA  0.228
134. CAATCACC  0.238
135. GGTCATGA  0.239
136. CTATATAC  0.241
137. ATATATAA  0.247
138. CGTCATGA  0.267
139. ATCATGGG  0.272
140. CTCGTGAC  0.273
141. ATATATCC  0.273
142. ATAATACA  0.277
143. ATTAGTCG  0.279
144. AGCCATGG  0.281
145. ACATATCA  0.281
146. ATCATGCG  0.283
147. CCCATGGG  0.285
148. ATATATAC  0.285
149. CAATCATG  0.289
150. ATGATACA  0.289
151. AAATCATG  0.29
152. CTGAGTCC  0.292
153. ATAATATA  0.3
154. CAACCGCG  0.3
155. AAATCACC  0.312
156. ATGATATG  0.315
157. CGGAGTCC  0.324
158. ATATATAT  0.324
159. GAATCACA  0.341
160. ATGAGTAC  0.347
161. CTTAGTCA  0.376
162. ATTAGTCA  0.381
163. ATGAGTCC  0.389
164. GAATCACC  0.392
165. CGTGACTA  0.419
166. GTTAGTCA  0.43
167. AGTCATGC  0.443
168. AGTCATGG  0.458
169. CCTGAGTC  0.461
170. ATGAGTCG  0.462
171. AGTCATGA  0.466
172. CGTGACTC  0.472

Reference: the supplement of paper PMC3334620
